Experimental data reported in PubChem BioAssay (NCI).
“And” between values parts separate entries of the source, which are not always exact repeats. Equal values may be shown once. About 83,000 compounds went through this panel and 20% of them were active in at least one assay; those are over-represented in the sample as a whole.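 In brief: 96-well plates, 48 h treatment, single concentration, percent growth endpoint.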 The source made the active and inactive calls. Where a SMILES comes first, the peptide text is derived from it. [ ]: non-standard residue; d: D form. ξ: configuration not given here. ξV = CC(C)C(N)C(=O)O

These compounds were tested on M14 melanoma (assay: NCI-60 one-dose screen, 48 h (100 = growth as untreated, 0 = no growth, -100 = all killed)). Settings: 0.0025 µM.
Procedure: Growth inhibition of the M14 human tumor cell line is measured as a screen for anti-cancer activity. Cells are grown in 96 well plates and exposed to the test compound for 48 hours. Compounds are tested at a single concentration, which is 10^-5 M for most compounds. The reported endpoint is percent growth (GI% or GIPRCNT), where numbers from 0 - 100% represent growth inhibition, and numbers from -100% - 0 represent cell death. For example, a value of 40 represents 60% growth inhibition. A value of 0 means no net growth occurred over the course of the experiment. A value of -40 indicates 40% of cells at the beginning of the experiment died by the end of the experiment. A value of -100 means all cells are dead at the end of the experiment.
NCI-60 Human Tumor Cell Lines Screen was performed using the standard one-dose NCI protocol, which is described in more detail at https://dtp.cancer.gov/discovery_development/nci-60/default.htm.
Compounds with GIPRCNT values below 10 were considered active. Activity score was based on GIPRCNT using the following formula: […]
Score is 0 for GIPRCNT values of 100 or above, 50 for GIPRCNT values of 0, and 100 for GIPRCNT values of -100.
With COc1cccc2c1C(=O)c1c(O)c3c(c(O)c1C2=O)C[C@@](O)(C(=O)CO)C[C@@H]3OC1CC(N)C(O)C(C)O1 (stereo not given in full) the growth was 90.9% (inactive).

Same assay, conditions: 1 µM
COc1cccc2c1C(=O)c1c(O)c3c(c(O)c1C2=O)C[C@@](O)(C(=O)CO)C[C@@H]3OC1CC(N)C(O)C(C)O1 (stereo not given in full) was tested, and the growth was 16.6% (inactive).

Same assay, conditions: 2.5 µM
For COc1cccc2c1C(=O)c1c(O)c3c(c(O)c1C2=O)C[C@@](O)(C(=O)CO)C[C@@H]3OC1CC(N)C(O)C(C)O1 (stereo not given in full), the growth was 50.9% (inactive).

Same assay, conditions: 10 µM
In the case of COC(=O)C1C(O)C(C)C(O)C(C)C=C(C)C2=C3C(=C(C)C(=O)c4c(O)c(c(C)c(OC(C)=O)c43)NC(=O)C(C)=C/C=C\C(C)C(O)C(C)C1O)OCO2 (stereo not given), the growth is reported as 108% (inactive).
In the case of COC(=O)C1=COC(C)C2C[n+]3ccc4c([nH]c5ccccc54)c3CC12 (stereo not given), the growth is reported as 107% (inactive) and 94% (inactive).
With CCCCCC(C)c1ccc(O)c(C)c1 (stereo not given) the growth was 97.7% (inactive).
In the case of CCN(CC)c1ccc(NC(C(=O)c2ccccc2)c2ccccc2)cc1 (stereo not given), the growth is reported as 22.8% (inactive).
With CO[C@H](C(=O)[C@@H](O)[C@@H](C)O)[C@@H]1Cc2cc3cc(OC4CC(OC5CC(O)C(O)C(C)O5)C(O)C(C)O4)c(C)c(O)c3c(O)c2C(=O)[C@H]1OC1CC(OC2CC(OC3CC(C)(O)C(O)C(C)O3)C(O)C(C)O2)C(O)C(C)O1 (stereo not given in full) the growth was -71.5% (active).
With O=c1ccn(C2CC(O)C(COC(c3ccccc3)(c3ccccc3)c3ccccc3)O2)c(=O)[nH]1 (stereo not given) the growth was 81.4% (inactive).
For O=C(Nc1ccc(C(=O)O)c(O)c1)c1ccccc1, the growth was 106% (inactive) and 99.6% (inactive).
For CCCCCCCCCCCC[N+](C)(C)Cc1ccccc1, the growth was 7.19% (active).
NC1=C(Cl)C(=O)c2ccccc2C1=O was tested, and the growth was 28.7% (inactive).
O=C1C=C(O)c2ccccc2C1=O.[Ag] was tested, and the growth was 91.3% (inactive).
In the case of CC(=O)Nc1cc(C)ccc1C, the growth is reported as 101% (inactive).
For COc1c(O)cc2oc3cc(O)c(CC=C(C)C)c(O)c3c(=O)c2c1CC=C(C)C, the growth was 54.4% (inactive).
CC1=CC(C)=Nc2ccc(Cl)cc2N1 was tested, and the growth was 102% (inactive).
O=C(/C=C/c1cccnc1)c1ccccc1 was tested, and the growth was 88.6% (inactive).
In the case of CS(=O)(=O)OC1CC(n2ccc(=O)[nH]c2=O)OC1COC(c1ccccc1)(c1ccccc1)c1ccccc1 (stereo not given), the growth is reported as 88.7% (inactive).
CC(=O)OCC(OC(C)=O)C(OC(C)=O)C(OC(C)=O)C(OC(C)=O)C(/C=N/Nc1ccccc1)=N/Nc1ccccc1 (stereo not given) was tested, and the growth was 82.3% (inactive).
In the case of Nc1c2ccccc2nc2ccccc12, the growth is reported as 7.24% (active) and 34.6% (inactive) and 42.3% (inactive).
For CCN1/C(=C/C=C/C=C/c2sc3ccccc3[n+]2CC)Sc2ccccc21, the growth was -81.7% (active).
Oc1ccc(N=Nc2ccccn2)c(O)c1 was tested, and the growth was -6.58% (active).
OCC(O)C(O)C(O)C(/C=N/Nc1ccccc1)=N/Nc1ccccc1 (stereo not given) was tested, and the growth was 87.5% (inactive).
With Cc1cc(O)c(C(C)C)cc1Cl the growth was 101% (inactive).
With CC(C)C(NC(=O)CN)C(=O)O (stereo not given) (H-Gly-[ξV]-OH) the growth was 105% (inactive) and 108% (inactive).
In the case of O=C1C=CC(=CC=C2C=CN(CCCCCCCCCCCO)C=C2)C=C1, the growth is reported as 45.4% (inactive).
In the case of NC(=O)SCC(=O)NNc1ccccc1, the growth is reported as 102% (inactive).
For Nc1ccc2cc3ccc(N)cc3nc2c1, the growth was 107% (inactive) and 12.6% (inactive).
With O=C(C(=Cc1ccccc1)C(=O)c1ccccc1)c1ccccc1 the growth was 47.5% (inactive).
For N=S(c1ccccc1[N+](=O)[O-])c1ccccc1[N+](=O)[O-], the growth was 60.2% (inactive).
In the case of CN(C)C(=S)SC(=S)N(C)C, the growth is reported as 90.5% (inactive) and 93% (inactive).
In the case of Cc1nc(N=C(N)N)nc2ccc3ccccc3c12, the growth is reported as 4.95% (active).
COC1OCC(O)C(O)C1O (stereo not given) was tested, and the growth was 101% (inactive).
With NNc1c2ccccc2nc2ccccc12 the growth was 66.4% (inactive).
With CN1CCN(CCCN2c3ccccc3Sc3ccc(C(F)(F)F)cc32)CC1 the growth was -74% (active).
CC(C)(C)CC(C)(C)c1ccc(OCCO)cc1 was tested, and the growth was 112% (inactive).
For OC(CN1CCCC2CCCCC21)c1cc2ccccc2c2ccccc12 (stereo not given), the growth was -69.8% (active).
With Nc1nc(=S)c2ncn(C3OC(CO)C(O)C3O)c2[nH]1 (stereo not given) the growth was 109% (inactive) and 15.5% (inactive).
CCCCCCCCCCCCSC(=NC)NC was tested, and the growth was -19.2% (active) and 60.6% (inactive).

Same assay, conditions: 100 µM
For O=c1ccn(C2CC(O)C(COC(c3ccccc3)(c3ccccc3)c3ccccc3)O2)c(=O)[nH]1 (stereo not given), the growth was 52.5% (inactive).
